{"source": "PubChem BioAssay (Tox21)", "note": "Inconclusive results are not listed. A call without a number means that no potency is given here. Unmarked numbers belong to inactive results. Activity calls are given as the source filed them. Calls come from the whole dose curve. Potency is the fitted concentration of half-maximal effect.", "data": [{"experiment": "qHTS assay to identify small molecule antagonists of the sonic hedgehog signaling (Shh) pathway (AID 1259369); note: nearly all actives have a fitted effect of over 45% in size", "conditions": "NIH/3T3 Gli1-Luc reporter, Shh antagonist, luminescence 24 h; series mostly up to 92.4 µM", "text": "U.S. Tox21 Program National Center for Advancing Translational Sciences [NCATS] NIH Chemical Genomics Center [NCGC] U.S. Environmental Protection Agency [EPA] National Institutes of Environmental Health Sciences [NIEHS] National Toxicology Program [NTP] U.S. Food and Drug Administration [FDA] Tox21 Assay Overview: The sonic hedgehog (Shh) pathway is essential for normal embryonic development. Dysregulation of the Shh pathway can cause severe developmental defects in organs. Therefore chemicals that interfere with the pathway are potential developmental toxicants. A cell line designated 3T3Gli1-Luc (DMB/OARSA/CFSAN/FDA, Laurel, MD), a NIH/3T3 derived clone containing stably integrated Gli1-Luc reporter is used to detect chemical interference of the Shh pathway, by changes in the expression of the firefly Luc gene under the control of the Gli1 transcriptional response element. This cell line was used to screen Tox21 libraries for identifying and prioritizing the potential developmental toxicants that interfere Shh pathway. Conditioned medium-stimulated mode was used to screen for chemicals inhibiting Shh signaling.\nTox21 Assay Protocol Summary: 3T3 Gli1-Luc cells were dispensed at 2,000 per well in 5uL of culture medium into white solid bottom 1536-well plates (Greiner Bio-One, Monroe, NC) using a Multidrop Combi (Thermo Scientific, Waltham, MA) dispenser. The assay plates were incubated at 37 C and 5% CO2 for 4hr, and then 23nL of compounds dissolved in DMSO and positive control were transferred using a Pintool station (Wako, San Diego, CA). The compound transfer was followed by the addition of 1ul conditioned medium or assay buffer using two separate tips of Flying Reagent Dispenser (FRD, Aurora Discovery, San Diego, CA). The assay plates were incubated at 37C and 5% CO2 for 24hr. For luciferase read, 4uL of Amplite Luciferase reporter gene assay reagent (AAT Bioquest, Inc. Sunnyvale, CA) was added to each well of the assay plates using FRD and incubated at room temperature for 30min. The luminescence signal was measured using a ViewLux plate reader (Perkin Elmer, Shelton, CT).", "values": [{"smiles": "Cc1cc(NC(=O)C(=O)O)cc(C)c1Oc1ccc(O)c2c1CCC2", "Potency": "inactive"}, {"smiles": "Cc1ncsc1CCO", "Potency": "inactive"}, {"smiles": "COc1cc(C(C)(C)C)c(O)c(C(C)(C)C)c1", "Potency": "inactive"}, {"smiles": "CCCCOc1cc(C(=O)OCCN(CC)CC)ccc1N", "Potency": "inactive"}, {"smiles": "O=C(c1ccccc1)c1ccc2n1CCC2C(=O)O", "note": "(stereo not given)", "Potency": "inactive"}, {"smiles": "CC(=O)O[C@@H]1C(=O)O[C@@H]2[C@H]1OC(=O)[C@@H]2OC(C)=O", "Potency": "inactive"}, {"smiles": "CC(C)(Oc1ccc(Cl)cc1)C(=O)OCCCOC(=O)C(C)(C)Oc1ccc(Cl)cc1", "Potency": "inactive"}, {"smiles": "CC(=O)N(CC(=O)N(C)C)c1ccccc1", "Potency": "inactive"}, {"smiles": "CCCCOCCOCCOCCOCCO", "Potency": "inactive"}, {"smiles": "Nc1ccc(C(=O)N2CC3CC(CN(Cc4ccccc4)C3)C2)cc1", "Potency": "inactive"}, {"smiles": "CN(C)CC[C@@H](c1ccc(Br)cc1)c1ccccn1", "Potency": "inactive"}, {"smiles": "C1CCC2OC2C1", "note": "(stereo not given)", "Potency": "inactive"}, {"smiles": "Cc1occc1S", "Potency": "inactive"}, {"smiles": "CN1CCC(=C2c3ccccc3CCc3sccc32)CC1", "Potency": "2.98 µM (active)"}, {"smiles": "CCN(CC)CCOc1ccc2c(c1)C(=O)c1cc(OCCN(CC)CC)ccc1-2", "Potency": "inactive"}, {"smiles": "CC(C)CCCCCCOC(=O)c1ccc(C(=O)OCCCCCCC(C)C)c(C(=O)OCCCCCCC(C)C)c1", "Potency": "inactive"}, {"smiles": "CCCCC(CC)COCCCN", "note": "(stereo not given)", "Potency": "inactive"}, {"smiles": "Cc1ccccc1N=Nc1ccc(N=Nc2c(O)ccc3ccccc23)c(C)c1", "Potency": "inactive"}, {"smiles": "CC[C@@H]1C[C@H](N(Cc2cc(C(F)(F)F)cc(C(F)(F)F)c2)C(C)=O)c2cc(C(F)(F)F)ccc2N1C(=O)OC(C)C", "Potency": "9.69 µM (active)"}, {"smiles": "CCN(CC)CCc1nc(-c2ccccc2)no1", "Potency": "inactive"}, {"smiles": "O=C(O)C1CCC(C(=O)O)CC1", "note": "(stereo not given)", "Potency": "inactive"}, {"smiles": "Oc1ccc(O)c2c(O)cccc12", "Potency": "inactive"}, {"smiles": "O=S(=O)(O)c1ccc(O)c2ncccc12", "Potency": "inactive"}, {"smiles": "CC(=O)NCCCS(=O)(=O)O", "Potency": "inactive"}, {"smiles": "O=C(Cl)c1c(Cl)cccc1Cl", "Potency": "inactive"}, {"smiles": "O=C(CCN1CCN2CCCC2C1)N1c2ccccc2Sc2ccc(Cl)cc21", "note": "(stereo not given)", "activity change, negative = inhibition": "-18.5% [at 19 µM]"}, {"smiles": "SC1CCCC1", "Potency": "inactive"}, {"smiles": "OCC1CC2CC1C1CCC(CO)C21", "note": "(stereo not given)", "Potency": "inactive"}, {"smiles": "CCCCOC(=O)/C=C\\C(=O)OCCCC", "Potency": "inactive"}, {"smiles": "N#Cc1c(F)cccc1F", "Potency": "inactive"}, {"smiles": "CC(C)(C)c1cc(O)c(C(C)(C)C)cc1O", "Potency": "30.6 µM (active)"}, {"smiles": "CCN(CC)C(C)CN1c2ccccc2Sc2ccccc21", "note": "(stereo not given)", "Potency": "inactive"}, {"smiles": "CCOC(=O)C1=NN(c2ccccc2)C(=O)C1", "Potency": "inactive"}, {"smiles": "CC(C(=O)O)c1ccc(-c2ccccc2)c(F)c1", "note": "(stereo not given)", "Potency": "inactive"}, {"smiles": "CC(=O)/C=C/C1C(C)=CCCC1(C)C", "note": "(stereo not given)", "Potency": "inactive"}, {"smiles": "COC(=O)C(C)=O", "Potency": "inactive"}, {"smiles": "CCCCCC/C=C/C=O", "Potency": "inactive"}, {"smiles": "Cc1cc(C)c(S(=O)(=O)O)cc1N=Nc1cc(S(=O)(=O)O)c2ccccc2c1O", "Potency": "inactive"}, {"smiles": "CC[C@H](C)[C@@H](C(=O)O)n1sc2ccccc2c1=O", "Potency": "27.3 µM (active)"}, {"smiles": "CCCCCOC(=O)COc1cc(N2C(=O)C3=C(CCCC3)C2=O)c(F)cc1Cl", "Potency": "inactive"}]}]}
